# HCV inhibitor = qHTS Assay for Inhibitors of Hepatitis C Virus (HCV) | Huh7.5.1 HCVcc-Cre infection, luciferase reporter, 44 h | Potency, µM (doses to about 41.8 µM), actives largely listed as inhibitors | actives 3.4% (n = 340,000) | AID 651820, 2012
#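 Infectious HCV cell culture screen: compound-treated cells (1,000/well, pre-plated 4 h) are infected with HCVcc-Cre at roughly 0.5 moi and grown 44 h. Infection is quantified by luciferase signal after 15 min substrate incubation at room temperature.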
# Pf growth 48h = Primary qHTS for delayed death inhibitors of the malarial parasite plastid, 48 hour incubation; P. falciparum luciferase growth in erythrocytes, 48 h; Potency, µM (titrated, usually from 28.7 µM), most hits filed as inhibitors; actives 5.9% (n = 310,000); AID 504832, 2011
#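 Luciferase-expressing P. falciparum in infected erythrocytes (2% hematocrit, 0.1% parasitemia final) in RPMI 1640/0.5% Albumax were exposed to compound for 48 hours at 37 C, 5% CO2; growth read as luminescence.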
# Lassa entry inh = qHTS for Inhibitors of binding or entry into cells for Lassa Virus | Lassa virus pseudotype entry inhibition, cell reporter | Potency, µM (series often up to 37.9 µM), hits mostly inhibitors | actives 1.2% (n = 300,000) | AID 540256, 2011; calls by dose curve; tested in HEK293 cells; also: nearly all actives have a fitted effect of over 50% in size
# MARV entry inh = qHTS for inhibitors of binding or entry into cells for Marburg Virus | Marburg virus pseudotyped entry inhibition, cell reporter | Potency, µM (series often up to 37.8 µM), most hits filed as inhibitors | actives 1.8% (n = 300,000) | AID 540276, 2011; calls by dose curve; tested in HEK293 cells
# Pf growth 96h = Primary qHTS for delayed death inhibitors of the malarial parasite plastid, 96 hour incubation; Potency, µM (titrated, usually from 28.7 µM), usual class: inhibitors; AID 504834, 2011; actives 6.9% (n = 320,000); P. falciparum luciferase reporter growth, 96 h
#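 Erythrocytes infected with luciferase-expressing P. falciparum were dispensed at 2% hematocrit and 0.05% parasitemia (final), then incubated with compounds 96 hours at 37 C in 5% CO2. Luminescence after detection reagent addition reported growth.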
# HCMV antiviral = qHTS Assay for inhibitors of the human cytomegalovirus (HCMV); HFF cells, HCMV-luciferase reporter, 72 h; hits give low values; activity change, negative = inhibition, % at 57.5 µM; actives 4.5% (n = 410,000); AID 1259415, 2018; in the data active = activity change below about -60%; inconclusive = no clear call, values can overlap the other calls; inactive = above about -39%
#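 Two compound doses tested in HFFs infected with HCMV-luciferase, MOI 1 PFU/cell, 72 h at 37C. Lysate luminescence read with OneGlo; data normalized against buffer-only and 10uM Salinomycin inhibitor controls.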
# Hits are given with their value; . = inactive; ? = inconclusive; / = not tested or not shown; [ ] = remark or other dose. Compounds with a hit are over-represented: about 14% of the library has one in this group of screens. Unless noted, calls follow the shape of the dose curve; as a rule, active = well fitted inhibition curve with a large enough effect; inconclusive = small, poorly fitted or top-dose-only effect, or another doubt; inactive = no such curve, though single readings can be large or run the other way.
SMILES,HCV inhibitor,Pf growth 48h,Lassa entry inh,MARV entry inh,Pf growth 96h,HCMV antiviral
Cc1ccccc1NC(=O)NCCCN1CCCC1,.,/,.,.,2.3µM,.
Cc1ccc(CNC(=O)CCCn2c(=O)c3ccccc3n(Cc3ccccc3C)c2=O)cc1,/,/,.,.,/,.
O=C(NCc1nc2ccccc2[nH]1)C1=C[C@@H](c2ccccc2)C[C@@H](OCCCCO)O1,.,0.0033µM,/,/,.,.
CCOc1cc2[nH]c(=O)n(Cc3ccc(C(=O)N4CCN(c5ccccc5)CC4)cc3)c(=O)c2cc1OCC,/,/,.,/,/,.
Cc1sc(NC(=O)c2ccc(Cl)s2)c(C(N)=O)c1C,.,.,?,?,/,.
CC(C)[C@H](NC(=O)OC(C)(C)C)c1cc(C(=O)NC2CC2)c(N)s1,/,/,/,/,/,.
ClCCn1cnc2c(SCc3ccccc3Cl)ncnc21,.,/,?,?,/,-76
COc1cc2ccccc2cc1C(=O)N(CCN(C)C)c1nc2ccc(C)cc2s1,6.3µM,?,?,4.5µM,.,.
CN(C(=O)c1ccccc1F)C(c1ccccc1)c1ccccc1,.,?,11µM,?,?,.
O=C(CCS(=O)(=O)c1cc(Br)cc2c1N(C(=O)C1CC1)CC2)NCc1ccccc1Cl,/,/,.,.,/,.
COc1cccc([C@@H]2Oc3ccc(OC)cc3[C@H](O)[C@@H]2O)c1,/,/,/,.,/,/
O=C(Nc1ccccc1)N(Cc1cccs1)c1ccc(Cl)cc1,/,/,.,?,/,.
CCOC(=O)N1CCC(NC(=O)C2CCCN(Cc3nc(-c4cccc(C)c4)oc3C)C2)CC1 (stereo not drawn),?,.,?,?,.,-73.3
Cn1c(=O)c(=O)n(C)c2cc(S(=O)(=O)N3CCN(C4CCCCC4)CC3)ccc21,.,/,/,.,8.3µM,?
COc1ccc(OC)c(NC(=O)Cc2coc3ccc(C(C)C)cc23)c1,/,/,.,.,/,.
CCc1nc2ccc(C(=O)NCC3CCCCC3)cn2c1N(CCC(C)C)CCN(C)C,/,/,/,/,/,.
O=C(/C=C/c1c(F)cccc1Cl)c1ccc(O)cc1,11.2µM,.,/,/,?,.
Nc1ccc(N2CCCCC2)cc1N1CCCCC1,?,3.3µM,?,?,.,-69
Cc1cccc(NC(=O)c2cnc3ccccn3c2=O)c1,.,.,/,/,11.7µM,.
C#CCOCCOCCOCCNc1nc(N2CCN(C(=O)C([C@@H](C)O)n3cc([C@@H](N)CCCCN)nn3)CC2)nc(N2CCN(C(=O)[C@H](CCCCN)n3cc([C@@H](N)CC(N)=O)nn3)CC2)n1 (stereo partly drawn),.,/,/,/,/,.
CC(=O)N1c2c(cc(Br)cc2S(=O)(=O)NCc2cccnc2)CC1C (stereo not drawn),.,.,.,.,.,.
O=C(Nc1ccc(Cl)cc1)N1CCC(c2nc(-c3ccc(F)cc3)no2)CC1,?,?,.,.,.,-90.7
CC(Nc1ccc(Br)cc1)C(=O)NC(=O)NC1CCCCC1 (stereo not drawn),/,/,/,/,/,.
Cc1cc(C)cc(NC(=S)/C(=C(\[O-])c2ccc(Cl)cc2Cl)[n+]2ccccc2)c1,.,.,/,/,.,.
CCOc1cc(CNCc2cc(OC)cc(OC)c2)ccc1OC,0.56µM,.,?,?,?,.
SMILES,HCV inhibitor,Pf growth 48h,Lassa entry inh,MARV entry inh,Pf growth 96h,HCMV antiviral
Cc1ccccc1NC(=S)c1ccc2ccccc2n1,?,.,/,/,.,-63
COc1cccc(Cn2c(CNC(=O)Cc3cccc(C)c3)nc3cccnc32)c1,/,/,.,/,/,?
O=C(O)c1ccccc1C(=O)Nc1ccc(Oc2cccc3ccccc23)cc1,.,.,?,?,.,-64
CCOCCCn1c(SCC(=O)Nc2ccccc2)nc2ccccc2c1=O,.,?,?,.,.,.
O=C(CSCc1ccc(F)cc1)Nc1ccc(N2CCOCC2)cc1N1CCOCC1,.,5.9µM,/,/,13µM,.
O=C(c1ccc2c(c1)N(Cc1cccc(Cl)c1)C(=O)c1ccccc1S2)N1CCOCC1,/,/,?,/,/,.
COc1cc(NC(=O)Cn2nc(C(F)(F)F)c3c2CCCC3)c(OC)cc1Cl,/,/,?,?,/,.
Cc1ccc2c(Cl)cc(Cl)c(OCC(=O)Nc3cc(S(=O)(=O)N(C)C)ccc3C)c2n1,2.51µM,?,?,3.98µM,11.7µM,.
